Measurements from PubChem BioAssay (NCI).
About 79,000 compounds went through this panel and 15% of them were active in at least one assay; those are over-represented in the sample as a whole. The source made the active and inactive calls. Cut-off read from the data, not from the text of the source: active = growth inhibition above about 70%; inactive = the rest.

Legend:
[1] = NCI Yeast Anticancer Drug Screen. Data for the rad52 strain (AID 147);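 note: 0% = growth of vehicle-treated control cultures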; settings: S. cerevisiae rad52 mutant growth inhibition, hits give high values
Summary of the method: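 Compounds are applied to a genetically defined yeast strain lacking normal DNA damage repair, and inhibition of growth is expressed relative to cultures given vehicle only.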

[2] = NCI Yeast Anticancer Drug Screen. Data for the wt1 strain (AID 149);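 note: 0% = growth of vehicle-treated wt1 cultures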; settings: S. cerevisiae wt1 strain (SPY 50644) growth inhibition, hits give high values
Summary of the method: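 wt1 strain grown with compound or vehicle; inhibition taken from the growth difference.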

[3] = NCI Yeast Anticancer Drug Screen. Data for the rad50EPP+ strain (AID 151);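 note: 0% = growth of vehicle-treated control cultures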; settings: S. cerevisiae rad50 mutant strain, hits give high values
Summary of the method: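 Compounds were applied to the rad50EPP+ yeast strain, which bears a defined DNA repair alteration, and growth inhibition was determined relative to vehicle-treated cultures.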

[4] = NCI Yeast Anticancer Drug Screen. Data for the mgt1 strain (AID 153); settings: S. cerevisiae mgt1 mutant growth inhibition, hits give high values
Summary of the method: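 Strain: mgt1 yeast, one of a set carrying defined DNA damage repair or cell cycle control alterations. Compound-treated growth compared with vehicle.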

[5] = NCI Yeast Anticancer Drug Screen. Data for the rad50 strain (AID 155);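 note: 0% = growth of vehicle-only cultures of the same strain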; settings: S. cerevisiae rad50 strain growth inhibition, hits give high values
Summary of the method: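 DNA repair mutant yeast, compound exposure, growth read-out; inhibition is taken relative to vehicle.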

[6] = NCI Yeast Anticancer Drug Screen. Data for the mec2-1 strain (AID 157); settings: S. cerevisiae mec2-1 strain, hits give high values
Summary of the method: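 Strain: mec2-1 (DNA repair/cell cycle alteration). Compound exposure, then growth measured; inhibition expressed relative to vehicle.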

[7] = NCI Yeast Anticancer Drug Screen. Data for the rad14 strain (AID 159);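 note: 0% = growth of vehicle-treated control cultures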; settings: S. cerevisiae rad14 strain growth inhibition, hits give high values
Summary of the method: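 DNA repair-defective yeast, compound-exposed; % growth inhibition derived by comparison with vehicle-treated controls.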

[8] = NCI Yeast Anticancer Drug Screen. Data for the sgs1 mgt1 strain (AID 161);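 note: 0% = growth of cultures given vehicle only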; settings: S. cerevisiae sgs1 mgt1 strain, hits give high values
Summary of the method: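 Read-out: growth inhibition vs vehicle controls. Cells: mutant yeast strain deficient in DNA damage repair.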

[9] = NCI Yeast Anticancer Drug Screen. Data for the CLN2oe strain (AID 163);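 note: 0% = growth of vehicle-only control cultures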; settings: S. cerevisiae CLN2oe strain, hits give high values
Summary of the method: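 Growth of a genetically modified yeast strain is measured after compound exposure and compared with cultures given vehicle alone.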

[10] = NCI Yeast Anticancer Drug Screen. Data for the cln2 rad14 strain (AID 165);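 note: 0% = growth equal to vehicle treated cultures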; settings: S. cerevisiae cln2 rad14 strain, hits give high values
Summary of the method: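 Compounds are applied to the cln2 rad14 yeast strain, and growth is then compared with that of vehicle-treated cultures to give inhibition.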

[11] = NCI Yeast Anticancer Drug Screen. Data for the bub3 strain (AID 167); settings: S. cerevisiae bub3 mutant strain, hits give high values
Summary of the method: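 In this screen, a yeast mutant lacking normal mitotic checkpoint function is challenged with compound. Relative growth versus vehicle gives the inhibition value.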

[12] = NCI Yeast Anticancer Drug Screen. Data for the wt2 strain (AID 169);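 note: 0% = growth of vehicle-treated yeast cultures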; settings: S. cerevisiae wt2 strain growth inhibition, hits give high values
Summary of the method: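 This strain belongs to a panel of yeast strains with defined genetic alterations in DNA damage repair or cell cycle control. Compounds are applied, and growth inhibition is measured against vehicle-treated cultures.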

[13] = NCI Yeast Anticancer Drug Screen. Data for the mlh1 strain (AID 171);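 note: 0% = growth of vehicle-treated control cultures of the same strain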; settings: S. cerevisiae mlh1 strain growth inhibition, hits give high values
Summary of the method: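 Growth of the mutant yeast strain after compound exposure, expressed as inhibition relative to vehicle-only controls.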

[14] = NCI Yeast Anticancer Drug Screen. Data for the sgs1 strain (AID 173);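 note: 0% = growth of vehicle-only control cultures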; settings: S. cerevisiae sgs1 mutant, hits give high values
Summary of the method: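 Growth of a yeast strain bearing a defined genetic alteration is measured after compound treatment. Inhibition is expressed relative to vehicle-only controls.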

[15] = NCI Yeast Anticancer Drug Screen. Data for the mlh1 rad18 strain (AID 175); settings: S. cerevisiae mlh1 rad18 strain growth inhibition, hits give high values
Summary of the method: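 Read-out is yeast growth inhibition, calculated against vehicle-only controls. The compound was applied to a strain engineered with DNA damage repair alterations.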

[16] = NCI Yeast Anticancer Drug Screen. Data for the rad18 strain (AID 177); settings: S. cerevisiae rad18 mutant growth inhibition, hits give high values
Summary of the method: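 Growth of the mutant yeast strain after compound exposure, normalised to vehicle-only cultures.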

[17] = at 5.0 µM (retest, dose inferred, filed as 0.5)
[18] = at 50.0 µM (retest, dose inferred, filed as 5.0)

Measured: growth inhibition

CCCCS/C(=C(/C#N)C(N)=O)c1cc2c([nH]1)CCCC2
inactive: [1]; at 1.2 µM 24% | [1]; at 3.7 µM 26% | [1]; at 11.0 µM 33% | [1]; at 33.0 µM 40% | [2]; at 1.2 µM -9% | [2]; at 3.7 µM 0% | [2]; at 11.0 µM -8% | [2]; at 33.0 µM -12% | [2]; at 100.0 µM 56% | [3]; at 1.2 µM 11% | [3]; at 3.7 µM 13% | [3]; at 11.0 µM 11% | [3]; at 33.0 µM 22% | [3]; at 100.0 µM 31% | [4]; at 1.2 µM -7% | [4]; at 3.7 µM -21% | [4]; at 11.0 µM -21% | [4]; at 33.0 µM -14% | [4]; at 100.0 µM 49% | [5]; at 1.2 µM 25% | [5]; at 3.7 µM 23% | [5]; [17] 16% | [5]; at 11.0 µM 24% | [5]; at 33.0 µM 28% | [5]; [18] 30% | [5]; at 50.0 µM 41.2% | [5]; at 100.0 µM 48% | [6]; at 1.2 µM -8% | [6]; at 3.7 µM -22% | [6]; [17] -1% | [6]; at 11.0 µM -17% | [6]; at 33.0 µM -34% | [6]; [18] 13% | [6]; at 50.0 µM 62.4% | [6]; at 100.0 µM 52% | [7]; at 1.2 µM -11% | [7]; at 3.7 µM -9% | [7]; at 11.0 µM -13% | [7]; at 33.0 µM -16% | [7]; at 100.0 µM 62% | [8]; [17] 9% | [8]; [18] 31% | [8]; at 50.0 µM 60.5% | [9]; at 1.2 µM -21% | [9]; at 3.7 µM -19% | [9]; at 11.0 µM -18% | [9]; at 33.0 µM -32% | [9]; at 100.0 µM 56% | [10]; [17] 8% | [10]; [18] 24% | [10]; at 50.0 µM 54.2% | [11]; at 1.2 µM -37% | [11]; at 3.7 µM -36% | [11]; [17] 4% | [11]; at 11.0 µM -30% | [11]; at 33.0 µM -6% | [12]; at 1.2 µM -13% | [12]; at 3.7 µM -17% | [12]; at 11.0 µM -16% | [12]; at 33.0 µM 6% | [13]; at 1.2 µM -13% | [13]; at 3.7 µM -19% | [13]; at 11.0 µM -30% | [13]; at 33.0 µM -36% | [13]; at 100.0 µM 54% | [14]; at 1.2 µM 12% | [14]; at 3.7 µM 17% | [14]; at 11.0 µM 18% | [14]; at 33.0 µM 22% | [15]; [17] 13% | [15]; [18] 46% | [15]; at 50.0 µM -32.3% | [16]; at 1.2 µM 0% | [16]; at 3.7 µM -13% | [16]; at 11.0 µM -24% | [16]; at 33.0 µM -19% | [16]; at 100.0 µM 44%
active: [1]; at 100.0 µM 72% | [11]; [18] 71% | [11]; at 50.0 µM 83.5% | [11]; at 100.0 µM 81% | [12]; at 100.0 µM 98% | [14]; at 100.0 µM 72%
